Measurements as given in PubChem BioAssay (NCI).
The panel holds about 79,000 compounds, 15% with a hit somewhere; the sample as a whole holds those more often. Activity calls are given as the source filed them. Cut-off read from the data, not from the text of the source: active = growth inhibition above about 70%; inactive = the rest.

What was measured:
[1] = NCI Yeast Anticancer Drug Screen. Data for the rad52 strain (AID 147);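 note: 0% = growth of vehicle-treated control cultures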; conditions: S. cerevisiae rad52 mutant growth inhibition, active compounds read high
How it was run: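 Inhibition of yeast growth, referenced to vehicle controls, was the measured output for a strain with defective DNA damage repair.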

[2] = NCI Yeast Anticancer Drug Screen. Data for the wt1 strain (AID 149);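 note: 0% = growth of vehicle-treated wt1 cultures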; conditions: S. cerevisiae wt1 strain (SPY 50644) growth inhibition, active compounds read high
How it was run: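 Using yeast strain wt1, compound-induced growth inhibition was determined against vehicle-treated cultures.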

[3] = NCI Yeast Anticancer Drug Screen. Data for the rad50EPP+ strain (AID 151);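 note: 0% = growth of vehicle-treated control cultures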; conditions: S. cerevisiae rad50 mutant strain, active compounds read high
How it was run: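 Genetically defined yeast (rad50EPP+, DNA damage repair alteration) is grown with compound, and inhibition of growth is expressed relative to vehicle-treated controls.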

[4] = NCI Yeast Anticancer Drug Screen. Data for the mgt1 strain (AID 153); conditions: S. cerevisiae mgt1 mutant growth inhibition, active compounds read high
How it was run: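 In the mgt1 strain, test compounds were added and growth inhibition was determined relative to vehicle-treated controls.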

[5] = NCI Yeast Anticancer Drug Screen. Data for the rad50 strain (AID 155);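 note: 0% = growth of vehicle-only cultures of the same strain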; conditions: S. cerevisiae rad50 strain growth inhibition, active compounds read high
How it was run: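 Relative growth inhibition (compound vs vehicle) was measured in yeast with a defined repair-gene alteration.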

[6] = NCI Yeast Anticancer Drug Screen. Data for the mec2-1 strain (AID 157); conditions: S. cerevisiae mec2-1 strain, active compounds read high
How it was run: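 Each compound was tested on mec2-1 yeast, a strain altered in DNA damage repair or cell cycle control. Growth inhibition is reported relative to vehicle.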

[7] = NCI Yeast Anticancer Drug Screen. Data for the rad14 strain (AID 159);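 note: 0% = growth of vehicle-treated control cultures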; conditions: S. cerevisiae rad14 strain growth inhibition, active compounds read high
How it was run: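 Screen for anticancer potential: a yeast strain altered in DNA damage repair is grown with compound, and reduced growth is quantified against vehicle controls.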

[8] = at 5.0 µM (retest, dose inferred, filed as 0.5)
[9] = at 50.0 µM (retest, dose inferred, filed as 5.0)

Measured: growth inhibition

OCC(O)C(O)CO (stereo unspecified) (tested in a mixture with another compound)
inactive: [1]; at 1.2 µM -2% | [1]; at 3.7 µM -3% | [1]; at 11.0 µM -1% | [1]; at 33.0 µM -4% | [1]; at 100.0 µM 8% | [2]; at 1.2 µM -4% | [2]; at 3.7 µM -4% | [2]; at 11.0 µM -5% | [2]; at 33.0 µM -2% | [2]; at 100.0 µM 0% | [3]; at 1.2 µM 1% | [3]; at 3.7 µM 2% | [3]; at 11.0 µM 6% | [3]; at 33.0 µM 9% | [3]; at 100.0 µM 10% | [4]; at 1.2 µM 0% | [4]; at 3.7 µM -2% | [4]; at 11.0 µM -1% | [4]; at 33.0 µM 5% | [4]; at 100.0 µM 0% | [5]; at 1.2 µM -8% | [5]; at 3.7 µM -17% | [5]; [8] -130% | [5]; at 11.0 µM -3% | [5]; at 33.0 µM 16% | [5]; at 50.0 µM 15.4% | [5]; at 100.0 µM -1% | [6]; at 1.2 µM -1% | [6]; at 3.7 µM 0% | [6]; [8] -47% | [6]; at 11.0 µM -6% | [6]; at 33.0 µM 0% | [6]; [9] -1% | [6]; at 50.0 µM 32.4% | [6]; at 100.0 µM 3% | [7]; at 1.2 µM -1% | [7]; at 3.7 µM -5% | [7]; at 11.0 µM -4% | [7]; at 33.0 µM -3% | [7]; at 100.0 µM -1%
active: [5]; [9] 82%
